The supplement of paper PMC11732987, “Enantioselective OTUD7B fragment discovery through chemoproteomics screening and high-throughput optimisation” (Communications Chemistry, 2025)

Columns and labels:
Assay in all cases: log2 ratio of Biotin-Ahx-Ub-VS probe labelling (compound/DMSO); higher = less target engagement, active = hit call of the paper (q ≤ 0.05, log2 ratio ≤ -1)
Details in all cases: treatment time: 3 h
[1] = compound: CN(Cc1cccc(Br)c1)C(=O)CCl
Method in brief: (§1)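 DUBs in HEK293T lysate were labelled with Biotin-Ahx-Ub-VS (0.5 µM final, 1 h) after a 3 h treatment with compound at 50 or 200 µM or with DMSO, done in triplicate on 495 µg of lysate per sample. NeutrAvidin-enriched proteins were digested with LysC and trypsin and run by diaPASEF LC-MS/MS. Median-normalised label-free quantities gave average base-two log ratios of compound to DMSO by unpaired t-test, restricted to proteins with at least 2 unique peptides.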

[2] = compound: CN(Cc1cccc(OCc2ccccc2C)c1)C(=O)CCl
Method in brief: as §1

[3] = compound: CN(Cc1ccccc1)C(=O)CCl
Method in brief: as §1

[4] = compound: COc1ccc(CN(C)C(=O)CCl)cc1
Method in brief: as §1

[5] = compound: COc1cccc(CN(CCCc2ccccc2)C(=O)CCl)c1
Method in brief: as §1

[6] = compound: ClCC(=O)N1CCc2cc(Cl)c(Cl)cc2C1
Method in brief: as §1

[7] = compound: ClCC(=O)N1CCc2nc(ncc2C1)-c1ccccc1
Method in brief: as §1

[8] = compound: ClCC(=O)N1CCc2nocc2C1
Method in brief: as §1

[9] = compound: ClCC(=O)N1CCc2scc(Br)c2C1
Method in brief: as §1

[10] = compound: ClCC(=O)NC(C1CCCC1)c1cccs1
Method in brief: as §1

Measured: log2 ratio of Biotin-Ahx-Ub-VS probe labelling

USP54 (UniProt Q70EL1)
Sequence of UniProt Q70EL1 (Q70EL1 whole entry): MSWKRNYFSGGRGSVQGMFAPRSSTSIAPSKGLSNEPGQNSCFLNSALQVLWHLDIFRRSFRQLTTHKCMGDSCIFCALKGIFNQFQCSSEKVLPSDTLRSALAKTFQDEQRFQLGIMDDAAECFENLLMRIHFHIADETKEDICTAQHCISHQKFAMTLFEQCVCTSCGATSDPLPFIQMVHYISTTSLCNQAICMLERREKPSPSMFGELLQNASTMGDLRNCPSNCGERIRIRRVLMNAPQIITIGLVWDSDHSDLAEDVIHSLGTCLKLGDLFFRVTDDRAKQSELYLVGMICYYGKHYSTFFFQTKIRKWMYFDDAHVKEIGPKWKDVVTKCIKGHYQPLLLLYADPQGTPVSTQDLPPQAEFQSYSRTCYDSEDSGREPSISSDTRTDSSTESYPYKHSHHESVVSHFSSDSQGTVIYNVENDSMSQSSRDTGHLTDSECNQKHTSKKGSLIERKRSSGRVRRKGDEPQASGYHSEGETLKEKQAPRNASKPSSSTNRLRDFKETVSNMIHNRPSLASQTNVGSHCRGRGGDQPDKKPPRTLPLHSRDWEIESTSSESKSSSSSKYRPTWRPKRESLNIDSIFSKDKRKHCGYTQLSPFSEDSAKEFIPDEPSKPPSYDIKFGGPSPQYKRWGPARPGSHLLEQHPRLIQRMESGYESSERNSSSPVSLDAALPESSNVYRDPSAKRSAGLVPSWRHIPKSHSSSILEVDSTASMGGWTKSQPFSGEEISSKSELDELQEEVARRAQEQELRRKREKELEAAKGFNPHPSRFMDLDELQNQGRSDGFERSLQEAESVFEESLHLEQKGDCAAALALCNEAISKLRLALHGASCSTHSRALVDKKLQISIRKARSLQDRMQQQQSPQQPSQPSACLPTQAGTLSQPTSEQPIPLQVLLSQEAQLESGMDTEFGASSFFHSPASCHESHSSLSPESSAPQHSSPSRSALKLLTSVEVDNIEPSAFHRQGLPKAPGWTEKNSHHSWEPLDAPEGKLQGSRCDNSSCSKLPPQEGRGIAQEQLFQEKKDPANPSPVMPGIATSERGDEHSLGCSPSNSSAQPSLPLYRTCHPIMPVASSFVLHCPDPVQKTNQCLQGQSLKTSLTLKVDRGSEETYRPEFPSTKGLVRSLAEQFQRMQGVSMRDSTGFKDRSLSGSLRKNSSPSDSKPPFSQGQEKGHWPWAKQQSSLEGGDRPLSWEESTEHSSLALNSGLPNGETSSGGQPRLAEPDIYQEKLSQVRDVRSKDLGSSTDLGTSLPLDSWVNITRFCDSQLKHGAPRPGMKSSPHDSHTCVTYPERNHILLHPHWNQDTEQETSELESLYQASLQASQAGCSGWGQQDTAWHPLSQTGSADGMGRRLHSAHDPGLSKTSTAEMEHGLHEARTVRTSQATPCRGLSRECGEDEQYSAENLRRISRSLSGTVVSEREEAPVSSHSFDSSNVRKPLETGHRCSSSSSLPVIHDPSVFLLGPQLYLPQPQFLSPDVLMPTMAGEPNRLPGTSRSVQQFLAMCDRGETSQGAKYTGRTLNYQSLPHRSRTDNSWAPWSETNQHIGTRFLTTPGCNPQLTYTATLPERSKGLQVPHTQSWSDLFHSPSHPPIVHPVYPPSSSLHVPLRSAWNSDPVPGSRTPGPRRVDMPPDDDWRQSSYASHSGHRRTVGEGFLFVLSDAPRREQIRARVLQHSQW
inactive: [1]; compound concentration: 50uM 0.085 | [1]; compound concentration: 200uM -0.845 | [2]; compound concentration: 200uM -0.985 | [3]; compound concentration: 50uM -0.885 | [3]; compound concentration: 200uM -0.551 | [4]; compound concentration: 50uM -0.773 | [5]; compound concentration: 50uM -0.358 | [6]; compound concentration: 50uM -0.895 | [7]; compound concentration: 50uM -0.823 | [8]; compound concentration: 50uM -0.519 | [9]; compound concentration: 50uM -0.124 | [10]; compound concentration: 50uM 0.0591 | [10]; compound concentration: 200uM 0.198
active: [2]; compound concentration: 50uM -1.29 | [4]; compound concentration: 200uM -2.33 | [5]; compound concentration: 200uM -2.68 | [6]; compound concentration: 200uM -2.65 | [7]; compound concentration: 200uM -2.39 | [8]; compound concentration: 200uM -1.77 | [9]; compound concentration: 200uM -2.07

YOD1 (UniProt Q5VVQ6)
Sequence of UniProt Q5VVQ6 (Q5VVQ6 whole entry): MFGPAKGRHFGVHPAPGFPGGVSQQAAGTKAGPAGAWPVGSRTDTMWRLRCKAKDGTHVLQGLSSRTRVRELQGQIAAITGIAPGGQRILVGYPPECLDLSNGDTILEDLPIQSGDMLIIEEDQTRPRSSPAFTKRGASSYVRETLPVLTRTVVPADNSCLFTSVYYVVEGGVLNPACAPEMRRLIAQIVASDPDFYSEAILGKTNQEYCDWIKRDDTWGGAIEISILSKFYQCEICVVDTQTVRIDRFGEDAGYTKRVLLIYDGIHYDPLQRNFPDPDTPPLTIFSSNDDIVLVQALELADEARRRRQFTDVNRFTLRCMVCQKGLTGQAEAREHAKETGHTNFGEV
inactive: [1]; compound concentration: 50uM -0.152 | [1]; compound concentration: 200uM 0.742 | [2]; compound concentration: 50uM -0.555 | [2]; compound concentration: 200uM -0.132 | [3]; compound concentration: 50uM -0.391 | [3]; compound concentration: 200uM -0.259 | [4]; compound concentration: 50uM -0.465 | [4]; compound concentration: 200uM -0.288 | [5]; compound concentration: 50uM -0.0608 | [5]; compound concentration: 200uM 0.000762 | [6]; compound concentration: 50uM 0.356 | [6]; compound concentration: 200uM -0.373 | [7]; compound concentration: 50uM 0.102 | [7]; compound concentration: 200uM 0.0411 | [8]; compound concentration: 50uM -0.0213 | [8]; compound concentration: 200uM -0.416 | [9]; compound concentration: 50uM 0.039 | [9]; compound concentration: 200uM -0.482 | [10]; compound concentration: 50uM -0.11 | [10]; compound concentration: 200uM 0.00107

PSMD7 (UniProt P51665)
inactive: [1]; compound concentration: 50uM -1.92 | [1]; compound concentration: 200uM 0.377 | [2]; compound concentration: 50uM 0.204 | [2]; compound concentration: 200uM -0.694 | [3]; compound concentration: 50uM 0.305 | [3]; compound concentration: 200uM 1.21 | [4]; compound concentration: 50uM -0.346 | [4]; compound concentration: 200uM 2.6 | [5]; compound concentration: 50uM 0.459 | [5]; compound concentration: 200uM 0.335 | [6]; compound concentration: 50uM -1.17 | [6]; compound concentration: 200uM 0.126 | [7]; compound concentration: 50uM -0.153 | [7]; compound concentration: 200uM 0.514 | [8]; compound concentration: 50uM 0.812 | [8]; compound concentration: 200uM 0.83 | [9]; compound concentration: 50uM 0.689 | [9]; compound concentration: 200uM 0.149 | [10]; compound concentration: 50uM 0.0697 | [10]; compound concentration: 200uM 0.463

USP16 (UniProt Q9Y5T5)
Sequence of UniProt Q9Y5T5 (Q9Y5T5 whole entry, looked up): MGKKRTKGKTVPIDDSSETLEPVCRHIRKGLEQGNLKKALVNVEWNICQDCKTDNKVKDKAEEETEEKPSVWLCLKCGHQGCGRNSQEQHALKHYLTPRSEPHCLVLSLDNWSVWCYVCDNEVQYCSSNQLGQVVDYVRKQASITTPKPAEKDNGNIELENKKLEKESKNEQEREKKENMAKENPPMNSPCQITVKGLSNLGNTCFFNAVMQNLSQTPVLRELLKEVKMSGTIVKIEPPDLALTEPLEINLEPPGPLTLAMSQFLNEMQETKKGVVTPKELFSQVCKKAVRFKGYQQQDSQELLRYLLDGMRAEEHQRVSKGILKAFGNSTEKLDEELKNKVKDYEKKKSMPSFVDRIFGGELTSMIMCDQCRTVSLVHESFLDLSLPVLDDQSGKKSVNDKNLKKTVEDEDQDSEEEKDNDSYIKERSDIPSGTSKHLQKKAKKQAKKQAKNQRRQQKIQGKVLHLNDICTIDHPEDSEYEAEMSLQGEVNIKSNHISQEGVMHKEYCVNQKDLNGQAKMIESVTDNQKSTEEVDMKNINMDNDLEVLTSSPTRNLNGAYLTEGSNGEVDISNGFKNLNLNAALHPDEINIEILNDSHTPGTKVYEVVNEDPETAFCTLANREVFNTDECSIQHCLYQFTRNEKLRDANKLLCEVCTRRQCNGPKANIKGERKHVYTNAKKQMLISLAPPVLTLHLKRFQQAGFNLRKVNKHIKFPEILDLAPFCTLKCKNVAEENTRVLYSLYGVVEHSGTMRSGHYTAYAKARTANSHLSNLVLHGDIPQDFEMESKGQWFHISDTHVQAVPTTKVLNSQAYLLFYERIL
active: [1]; compound concentration: 200uM -1.27 | [7]; compound concentration: 200uM -1.62
inactive: [1]; compound concentration: 50uM -0.307 | [2]; compound concentration: 50uM -0.495 | [2]; compound concentration: 200uM -0.496 | [3]; compound concentration: 50uM -0.434 | [3]; compound concentration: 200uM -0.669 | [4]; compound concentration: 50uM -0.00981 | [4]; compound concentration: 200uM -0.105 | [5]; compound concentration: 50uM -0.312 | [5]; compound concentration: 200uM -0.936 | [6]; compound concentration: 50uM -0.694 | [6]; compound concentration: 200uM -0.189 | [7]; compound concentration: 50uM -0.0935 | [8]; compound concentration: 50uM -0.0383 | [8]; compound concentration: 200uM -0.326 | [9]; compound concentration: 50uM -0.507 | [9]; compound concentration: 200uM 0.00388 | [10]; compound concentration: 50uM -0.325 | [10]; compound concentration: 200uM -0.246

USP15 (UniProt Q9Y4E8)
Sequence of UniProt Q9Y4E8 (Q9Y4E8 whole entry): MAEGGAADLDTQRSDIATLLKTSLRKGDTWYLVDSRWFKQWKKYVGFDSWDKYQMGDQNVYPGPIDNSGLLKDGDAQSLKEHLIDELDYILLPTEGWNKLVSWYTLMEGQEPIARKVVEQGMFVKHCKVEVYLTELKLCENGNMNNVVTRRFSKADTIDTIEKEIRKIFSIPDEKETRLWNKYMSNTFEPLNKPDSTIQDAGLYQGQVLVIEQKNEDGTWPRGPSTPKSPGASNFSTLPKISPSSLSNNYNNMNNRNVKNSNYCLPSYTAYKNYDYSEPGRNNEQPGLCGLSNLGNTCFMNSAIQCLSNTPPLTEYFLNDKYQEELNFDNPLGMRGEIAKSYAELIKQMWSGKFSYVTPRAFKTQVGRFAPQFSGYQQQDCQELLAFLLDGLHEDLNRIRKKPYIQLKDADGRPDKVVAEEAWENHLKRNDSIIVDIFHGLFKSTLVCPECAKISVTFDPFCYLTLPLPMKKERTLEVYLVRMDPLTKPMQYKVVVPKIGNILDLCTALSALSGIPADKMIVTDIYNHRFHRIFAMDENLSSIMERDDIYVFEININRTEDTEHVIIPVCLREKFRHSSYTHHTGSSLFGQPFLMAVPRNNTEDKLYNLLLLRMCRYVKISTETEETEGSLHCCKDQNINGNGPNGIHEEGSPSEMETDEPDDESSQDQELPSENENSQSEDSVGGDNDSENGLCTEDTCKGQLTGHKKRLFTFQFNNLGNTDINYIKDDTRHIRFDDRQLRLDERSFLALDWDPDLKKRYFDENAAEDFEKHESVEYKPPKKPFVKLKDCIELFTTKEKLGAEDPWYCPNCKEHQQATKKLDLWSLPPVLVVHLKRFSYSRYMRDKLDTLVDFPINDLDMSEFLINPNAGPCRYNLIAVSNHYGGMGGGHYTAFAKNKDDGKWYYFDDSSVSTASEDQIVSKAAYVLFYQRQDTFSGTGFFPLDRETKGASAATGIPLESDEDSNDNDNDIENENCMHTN
active: [6]; compound concentration: 200uM -1.85 | [7]; compound concentration: 200uM -1.06 | [9]; compound concentration: 200uM -1.88
inactive: [1]; compound concentration: 50uM -0.321 | [1]; compound concentration: 200uM -0.664 | [2]; compound concentration: 50uM -0.611 | [2]; compound concentration: 200uM -0.533 | [3]; compound concentration: 50uM -0.368 | [3]; compound concentration: 200uM -0.462 | [4]; compound concentration: 50uM -0.242 | [4]; compound concentration: 200uM -0.334 | [5]; compound concentration: 50uM -0.289 | [5]; compound concentration: 200uM -0.43 | [6]; compound concentration: 50uM -0.407 | [7]; compound concentration: 50uM -0.105 | [8]; compound concentration: 50uM -0.404 | [8]; compound concentration: 200uM -0.641 | [9]; compound concentration: 50uM -0.779 | [10]; compound concentration: 50uM 0.0422 | [10]; compound concentration: 200uM -0.0218

COPS5 (UniProt Q92905)
inactive: [1]; compound concentration: 50uM 0.118 | [1]; compound concentration: 200uM -0.11 | [2]; compound concentration: 50uM -0.375 | [2]; compound concentration: 200uM -0.104 | [3]; compound concentration: 50uM -0.103 | [3]; compound concentration: 200uM 0.0593 | [4]; compound concentration: 50uM 0.00458 | [4]; compound concentration: 200uM -0.13 | [5]; compound concentration: 50uM -0.0338 | [5]; compound concentration: 200uM -0.0977 | [6]; compound concentration: 50uM -0.307 | [6]; compound concentration: 200uM -0.222 | [7]; compound concentration: 50uM -0.406 | [7]; compound concentration: 200uM 0.395 | [8]; compound concentration: 50uM -0.35 | [8]; compound concentration: 200uM 0.152 | [9]; compound concentration: 50uM -0.23 | [9]; compound concentration: 200uM -0.704 | [10]; compound concentration: 50uM 0.21 | [10]; compound concentration: 200uM -0.0541

EIF3H (UniProt O15372)
Sequence of UniProt O15372 (O15372 whole entry): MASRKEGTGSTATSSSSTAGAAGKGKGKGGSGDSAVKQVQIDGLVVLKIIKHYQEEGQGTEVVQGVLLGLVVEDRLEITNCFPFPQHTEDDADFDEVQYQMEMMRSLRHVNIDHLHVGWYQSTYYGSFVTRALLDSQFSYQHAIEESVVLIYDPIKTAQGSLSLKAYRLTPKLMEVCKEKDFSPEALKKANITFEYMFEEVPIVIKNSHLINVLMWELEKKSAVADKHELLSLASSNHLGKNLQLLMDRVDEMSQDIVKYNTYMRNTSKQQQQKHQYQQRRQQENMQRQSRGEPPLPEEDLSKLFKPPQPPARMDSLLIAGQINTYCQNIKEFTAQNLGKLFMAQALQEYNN
inactive: [1]; compound concentration: 50uM -0.0499 | [1]; compound concentration: 200uM -0.495 | [2]; compound concentration: 50uM -0.0626 | [2]; compound concentration: 200uM -0.0695 | [3]; compound concentration: 50uM -0.0247 | [3]; compound concentration: 200uM -0.0426 | [4]; compound concentration: 50uM -0.128 | [4]; compound concentration: 200uM 0.0275 | [5]; compound concentration: 50uM 0.0566 | [5]; compound concentration: 200uM 0.0114 | [6]; compound concentration: 50uM -0.344 | [6]; compound concentration: 200uM 0.309 | [7]; compound concentration: 50uM -0.162 | [7]; compound concentration: 200uM 0.025 | [8]; compound concentration: 50uM 0.0895 | [8]; compound concentration: 200uM -0.349 | [9]; compound concentration: 50uM -0.0247 | [9]; compound concentration: 200uM 0.0406 | [10]; compound concentration: 50uM -0.136 | [10]; compound concentration: 200uM 0.0107

UniProt Q70EL2
Sequence of UniProt Q70EL2 (Q70EL2 whole entry): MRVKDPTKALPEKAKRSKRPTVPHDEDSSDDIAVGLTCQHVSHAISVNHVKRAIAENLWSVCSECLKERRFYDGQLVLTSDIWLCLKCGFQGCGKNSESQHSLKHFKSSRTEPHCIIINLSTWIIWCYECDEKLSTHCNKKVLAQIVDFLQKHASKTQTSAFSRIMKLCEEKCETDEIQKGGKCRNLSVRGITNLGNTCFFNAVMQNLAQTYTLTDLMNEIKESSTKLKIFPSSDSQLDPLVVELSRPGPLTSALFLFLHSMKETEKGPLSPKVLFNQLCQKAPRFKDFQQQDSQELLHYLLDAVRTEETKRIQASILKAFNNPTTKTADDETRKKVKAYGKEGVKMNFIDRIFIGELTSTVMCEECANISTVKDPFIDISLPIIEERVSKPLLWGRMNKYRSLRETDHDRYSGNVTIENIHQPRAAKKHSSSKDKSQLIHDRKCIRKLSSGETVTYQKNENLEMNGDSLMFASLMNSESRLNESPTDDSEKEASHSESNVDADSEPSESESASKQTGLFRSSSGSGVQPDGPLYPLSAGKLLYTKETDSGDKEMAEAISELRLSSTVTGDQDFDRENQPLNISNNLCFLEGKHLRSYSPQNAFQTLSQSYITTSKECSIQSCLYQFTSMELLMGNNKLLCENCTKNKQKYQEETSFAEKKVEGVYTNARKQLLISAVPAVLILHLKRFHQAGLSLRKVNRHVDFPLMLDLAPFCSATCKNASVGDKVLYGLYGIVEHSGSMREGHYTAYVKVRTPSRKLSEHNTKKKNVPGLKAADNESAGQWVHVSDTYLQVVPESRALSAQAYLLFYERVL
active: [6]; compound concentration: 200uM -1.27 | [7]; compound concentration: 200uM -1.03
inactive: [1]; compound concentration: 50uM -0.228 | [1]; compound concentration: 200uM -0.814 | [2]; compound concentration: 50uM -0.959 | [2]; compound concentration: 200uM -0.772 | [3]; compound concentration: 50uM -0.191 | [3]; compound concentration: 200uM -0.88 | [4]; compound concentration: 50uM -0.338 | [4]; compound concentration: 200uM -0.647 | [5]; compound concentration: 50uM -0.512 | [5]; compound concentration: 200uM -0.481 | [6]; compound concentration: 50uM -0.569 | [7]; compound concentration: 50uM -0.558 | [8]; compound concentration: 50uM -0.0582 | [8]; compound concentration: 200uM -0.311 | [9]; compound concentration: 50uM -0.413 | [9]; compound concentration: 200uM -0.868 | [10]; compound concentration: 50uM 0.37 | [10]; compound concentration: 200uM -0.115
